# Test results reported in PubChem BioAssay AID1347414 (National Center for Advancing Translational Sciences (NCATS), 2020).
# Records with an inconclusive call do not appear. The source made the active and inactive calls. The call rests on the fitted dose curve; in most records, active means well fitted inhibition curve with a large enough effect; inconclusive means small, poorly fitted or top-dose-only effect; inactive means no such curve, though single readings can be large or run the other way. Numbered stars: 1 amine (or outer) side, 2 acyl side, 3 side chain; on linkers, the order of the positions; unused ones are H or OH. Bridge positions count the residues as written; N and C are the ends. Square brackets hold non-standard residues; d marks the D form. Peptide text beside a SMILES is read from it. I, II: the chains in the order shown. Actinocin(9to1) = Cc1c2oc3c(C)ccc(C(=O)[*:1])c3nc-2c(C(=O)[*:2])c(N)c1=O; NMeV = CN[C@H](C(=O)O)C(C)C; Sar = CNCC(=O)O
# Test: qHTS to identify inhibitors of the type 1 interferon - major histocompatibility complex class I in skeletal muscle: Secondary screen by immunofluorescence; further: nearly all actives have a fitted effect of over 70% in size;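 on activity change, negative = inhibition: digitonin at 100 µM served as the cytotoxic control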
# Conditions: C25cl48 myoblasts, IFN-b induced HLA-ABC immunofluorescence, 24 h, Viability; series mostly up to 49.8 µM; activity change, negative = inhibition: at the top concentration
# Text: Assay Submitter (PI): Travis B. Kinder Ph.D. & James Inglese Ph.D. Assay Development and Screening Technology Laboratory (ADST) National Center for Advancing Translational Sciences (NCATS), Rockville, MD National Institute of Health (NIH), Bethesda, Maryland Idiopathic inflammatory myopathies, collectively referred to as myositis, are a group of rare autoimmune diseases characterized by skeletal muscle inflammation, weakness, and usually accompanied by systemic pathologies of the skin, lungs, or vasculature. Current immunosuppressive therapies and glucocorticoids are often not curative and are accompanied by harsh side effects, especially in children with juvenile myositis. We initiated a drug repurposing and development program to identify more targeted, less toxic therapeutics to treat myositis. Although its cause is not known, muscle from a subset of patients have an abundance of the inflammatory type 1 interferon (IFN) and a down-stream product major histocompatibility complex class I (MHC class I), which are both thought to contribute to damage and weakness. We conducted quantitative high throughput screening (qHTS) on 6,576 compounds (4,679 unique) through a series of cell-based assays to identify those that inhibit the IFN-stimulated expression of MHC class I in muscle precursor cells (myoblasts). The compound identification and evaluation strategy utilized a primary screen with reporter-tagged MHC class I in genome-engineered myoblasts, ATP content counter screen for viability, HLA-ABC immunofluorescence secondary screen, and HLA-B RT-qPCR tertiary screen. To verify activity of compounds identified by qHTS in HLA-B HiBit reporter cells, compounds were assayed by high throughput HLA-ABC immunofluorescence. Briefly, 216 compounds identified from primary and counter screening as inhibitory with minimal cytotoxicity were dispensed into black/clear bottom […] using acoustic dispensing in an 11-point, 1:3 titration with a high final concentration of 50 uM. Normal immortalized human myoblasts C25cl48 were added to the plates with 4.0 ng/ml human IFN-beta for 24 hours, fixed, stained by immunofluorescence for HLA-ABC protein, nuclei, and cell body, and analyzed by laser scanning cytometry as described by Auld et al., 2006. References: Auld DS, Johnson RL, Zhang Y, Veith H, Jadhav A, Yasgar A, Simeonov A, Zheng W, Martinez ED, Westwick JK, Austin CP, Inglese J. 2006. Fluorescent protein-based cellular assays analyzed by laser-scanning microplate cytometry in 1536-well plate format. Methods Enzymol 414:566-89. doi:10.1016/S0076-6879(06)14029-X
# PROTOCOL TABLE (as described by Inglese et al., 2007) SEQUENCE No. (e.g., 1, 2, 3, etc.); […] (e.g., Cells, Incubation, Reagent, etc.); VALUE; DESCRIPTION 0; Compounds; 25 nl; Follow-up compounds dispensed at 25 nl/well with Labcyte Echo 655 acoustic dispenser in triplicate Aurora ChemLib 1536K black/clear bottom, low base, TC 1536-well plates (00019324). Also dispensed 25 nl/well DMSO control, ruxolitinib IFN-b inhibitor control titration, and digitonin cytotoxic control 1a; Cells; 5 uL; Multidrop Combi (Thermo Scientific) to seed 125 cells/well into eight plates in 5 ul/well of iHSKM growth medium (GM) without dexamethasone into columns 1+2. Add metal lids with gas-exchange holes 1b; Cells; 5 uL; Multidrop Combi (Thermo Scientific) to seed 125 cells/well into eight plates in 5 ul/well of iHSKM GM without dexamethasone + 4 ng/ml IFN-b into columns 3 - 48. […]
# On the % scale 0 is the no-effect control and ±100 the full control effect; potency means the concentration at half of the fitted maximal effect.
SMILES,Potency,"activity change, negative = inhibition"
C/C=C1\NC(=O)[C@H]2CSSCCC=C[C@H](CC(=O)N[C@H](C(C)C)C(=O)N2)OC(=O)[C@H](C(C)C)NC1=O,8.14 µM (active),
CCc1cnn2c(NCc3ccc[n+]([O-])c3)cc(N3CCCC[C@H]3CCO)nc12,,1.64% (inactive)
COc1cccc2c1C(=O)c1c(O)c3c(c(O)c1C2=O)C[C@@](O)(/C(CO)=N/NC(=O)CCCCCN1C(=O)C=CC1=O)C[C@@H]3O[C@H]1C[C@H](N)[C@H](O)[C@H](C)O1,,3.1% (inactive)
CCS(=O)(=O)N1CC(CC#N)(n2cc(-c3ncnc4[nH]ccc34)cn2)C1,,-2.18% (inactive)
CC[C@@]1(O)C(=O)OCc2c1cc1n(c2=O)Cc2c-1nc1cc(F)c(C)c3c1c2[C@@H](N)CC3,,21.5% (inactive)
Cc1cc(Nc2cc(NC(=O)c3c(Cl)cccc3Cl)ccn2)nc(N)n1,,-8.56% (inactive)
CO[C@H]1C(=O)[C@]2(C)[C@@H](OC)C[C@H]3OC[C@@]3(OC(C)=O)[C@H]2[C@H](OC(=O)c2ccccc2)[C@]2(O)C[C@H](OC(=O)[C@H](O)[C@@H](NC(=O)OC(C)(C)C)c3ccccc3)C(C)=C1C2(C)C,,0.182% (inactive)
CC(=O)Oc1ccc(C2(c3ccc(OC(C)=O)cc3)C(=O)Nc3ccccc32)cc1,,12.6% (inactive)
CC(C)(C)c1nc(-c2cccc(NS(=O)(=O)c3c(F)cccc3F)c2F)c(-c2ccnc(N)n2)s1,,9.89% (inactive)
CCc1c(-c2ccccc2C)nc2c(C#N)c[nH]n2c1=O,inactive,
CC[C@@]1(O)C(=O)OCc2c1cc1n(c2=O)Cc2cc3cc(O)ccc3nc2-1,,-2.03% (inactive)
Cn1ncc2cc(-c3cnc(N)c(Cl)c3N3CCC4(CCNC4=O)CC3)ccc21,,-17.9% (inactive)
CN1CCC(c2c(O)cc(O)c3c(=O)cc(-c4ccccc4Cl)oc23)C1CO (stereo not given),,-0.712% (inactive)
COc1nnc2ccc(N3CCC(c4ccc(OCCN5CCN(C)C(=O)[C@H]5C)cc4)CC3)nn12,,18.2% (inactive)
COc1c(C)cnc(Cn2cnc3c(Cl)nc(N)nc32)c1C,,-3.79% (inactive)
Cc1ccc(C(N)=O)cc1Nc1nccc(-c2cn(C(C)C)c3cnccc23)n1,,0.513% [at 99.5 µM] (inactive)
O=c1[nH]c2cc(Cl)ccc2c(O)c1-c1ccc(Oc2ccccc2)cc1,,2.3% (inactive)
OCCCNc1cc(-c2ccnc(Nc3cccc(Cl)c3)n2)ccn1,,3.83% (inactive)
CCC(=C/[C@H](C)C/C=C/C(C)=C/[C@@H](C)C(=O)[C@@H](C)[C@H](O)[C@@H](C)C/C(C)=C/C(=O)O)/C=C/[C@@H]1OC(=O)C=C[C@@H]1C,,3.28% (inactive)
COCCN1CCN(Cc2ccc(-c3n[nH]c4c3C(=O)c3c(NC(=O)NN5CCOCC5)cccc3-4)cc2)CC1,20.5 µM (active),

SMILES,Potency,"activity change, negative = inhibition"
COc1cccc2c1C(=O)c1c(O)c3c(c(O)c1C2=O)C[C@@](O)(C(=O)CO)C[C@@H]3O[C@H]1C[C@H](N)[C@H](OC2CCCCO2)[C@H](C)O1 (stereo not given in full),,4.58% (inactive)
"Cc1c2oc3c(C)ccc(C(=O)N[C@@H]4C(=O)N[C@H](C(C)C)C(=O)N5CCC[C@H]5C(=O)N(C)CC(=O)N(C)[C@@H](C(C)C)C(=O)O[C@@H]4C)c3nc-2c(C(=O)N[C@@H]2C(=O)N[C@H](C(C)C)C(=O)N3CCC[C@H]3C(=O)N(C)CC(=O)N(C)[C@@H](C(C)C)C(=O)O[C@@H]2C)c(N)c1=O (I: T[dV]P[Sar][NMeV] / II: T[dV]P[Sar][NMeV]; ester I:1-I:C, II:1-II:C; linker I:N-II:N via Actinocin(9to1))",,-2.59% (inactive)
CCc1c(O)cc(O)c(C(=O)c2ccc(OCCN3CCOCC3)c(OC)c2)c1CC(=O)N(CCOC)CCOC,,-4.12% (inactive)
Cc1cnc(Nc2ccc(N3CCN(C)CC3)cc2)nc1Nc1cccc(S(=O)(=O)NC(C)(C)C)c1,20.5 µM (active),
CS(=O)(=O)N1CCC(NC(=O)c2[nH]ncc2NC(=O)c2c(Cl)cccc2Cl)CC1,,-1.09% (inactive)
COc1ccc(-c2nc(N3CCOCC3)c3sc(CN(C)c4ncc(C(=O)NO)cn4)cc3n2)cn1,,-4.79% (inactive)
Cc1c(C(=O)Nc2ccc(Oc3ccnc4[nH]cc(-c5ccccc5)c34)c(F)c2)c(=O)n(-c2ccc(F)cc2)n1C,,-17.2% (inactive)
Cc1ccc(C(=O)Nc2ccc(CN3CCN(C)CC3)c(C(F)(F)F)c2)cc1C#Cc1cnc2[nH]ncc2c1,12.9 µM (active),
CCNC(=O)c1noc(-c2cc(C(C)C)c(O)cc2O)c1-c1ccc(CN2CCOCC2)cc1,,23.3% (inactive)
Cc1sc2c(c1C)C(c1ccc(Cl)cc1)=N[C@@H](CC(=O)Nc1ccc(OCCOCCOCCOCCNc3cccc4c3C(=O)N(C3CCC(=O)NC3=O)C4=O)cc1)c1nnc(C)n1-2 (stereo not given in full),,22.8% (inactive)
CCCCC(=O)OCC(=O)[C@H]1[C@H](C)C[C@H]2[C@@H]3C[C@H](F)C4=CC(=O)C=C[C@]4(C)[C@@]3(F)[C@@H](O)C[C@@]21C,,15.7% (inactive)
C=CCNC1=C2C[C@@H](C)C[C@H](OC)[C@H](O)[C@@H](C)/C=C(\C)[C@H](OC(N)=O)[C@@H](OC)/C=C\C=C(/C)C(=O)NC(=CC1=O)C2=O,,3.61% (inactive)
Cc1cc2c(cc1CC(=O)c1sccc1S(=O)(=O)Nc1onc(C)c1Cl)OCO2,,2.91% (inactive)
COc1ccc(CNc2nc(N(CCO)CCO)nc3c2ncn3C(C)C)cc1,,-27.7% (inactive)
COc1ccc(F)c(F)c1C(=O)c1cnc(NC2CCN(S(C)(=O)=O)CC2)nc1N,,1.88% (inactive)
O=C(NC1CCNCC1)c1[nH]ncc1NC(=O)c1c(Cl)cccc1Cl,,8.03% (inactive)
C[C@]12C=CC(=O)C=C1CC[C@H]1[C@@H]3C[C@@H](O)[C@](O)(C(=O)CO)[C@@]3(C)C[C@H](O)[C@@]12F,,6.5% (inactive)
C[C@H]1C[C@@H]2[C@H]([C@@H](O)C[C@@]3(C)[C@H]2CC[C@]3(O)C(=O)CO)[C@@]2(C)C=CC(=O)C=C12,,1.81% (inactive)
O=C1NC(=O)[C@@H](c2c[nH]c3ccccc23)[C@H]1c1cn2c3c(cccc13)CCC2,,9.87% (inactive)
CC(=O)OCC(=O)[C@@]12OC(C)(C)O[C@@H]1C[C@H]1[C@@H]3C[C@H](F)C4=CC(=O)C=C[C@]4(C)[C@@]3(F)[C@@H](O)C[C@@]12C,,-0.722% (inactive)
